# INS promoter inh: TRM-6 insulin promoter activity inhibition. TRM-6 cells (human fetal islet line), insulin promoter-eGFP reporter, imaging; reporter expression induced with tamoxifen. AID 1273. inhibition, % at 2 µM. 0.9% of 130,000 active;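 active = inhibition above the mean plus 3 SD, with well images judged a real hit on visual review, cut at about 60% in these data, passing the limit was not always enough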
# Autophagy mod: autophagy modulation, high-content screen. MEF GFP-LC3 puncta imaging; test concentration mostly 10 µM. calls only at 10 µM (by protocol). 0.98% of 190,000 active;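 active = percentage of spot-positive cells more than 3 SD above its plate mean, without a fluorescence outlier flag or 80% toxicity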;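 also: spot-positive cell cutoff set from DMSO-treated cells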
# Ins promoter up: MIN6 insulin promoter up-regulation; 0.3% of 190,000 active; MIN6 insulin promoter-GFP reporter, high-content imaging; active compounds read high; z-score at 5 µM;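 active = z-score above 3 at 5 µM with at least 500 cells counted in the well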
# bCat KO growth: beta-catenin-lacking colon tumor cell growth suppression; 1.5% of 140,000 active; AID 818; viability, % at 10 µM; HCT116 beta-catenin knockout viability, CellTiter-Glo, 60 h; active compounds read low;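 active = viability at or under a set limit, the compound median less 4 SD, cut at about 6% in these data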;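 also: 0% = Hyamine 1622 control at 20 µM and 100% = untreated cell control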
# HCT116 PTEN-null: growth suppressors of cells with PTEN tumor suppressor deletion | HCT116 PTEN-null viability, CellTiter-Glo, 60 h; active compounds read low | viability, % at 10 µM | 1.2% of 140,000 active;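 active = viability at or below a set limit, 4 SD under the median of all tested compounds, cut at about 3.7% in these data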;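 also: PTEN knockout HCT116 line with beta catenin targeted HCT116 as companion control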
# L major viab: reduces viability of Leishmania major promastigotes; resazurin fluorescence viability; inhibition, % at 10 µM; 9% of 200,000 active; in the data active = inhibition above about 50%;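 also: promastigotes grown with compound for 44 hours at 28 °C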
# * hit, by the source's call; i = inactive; ? = inconclusive; / = no result given; + = active, no number. Hits are enriched below; roughly 9.6% of the tested compounds scored in any of these assays.
SMILES,INS promoter inh,Autophagy mod,Ins promoter up,bCat KO growth,HCT116 PTEN-null,L major viab
O=C(O)CC1S/C(=N/N=C/c2ccc(-c3ccc(Cl)cc3[N+](=O)[O-])o2)NC1=O (centres undefined),/,i,-0.08,94.3,105.7,99.4*
Cc1cccc(N(CC(=O)NCCSc2ccccn2)S(=O)(=O)c2ccccc2)c1,-60.0,i,0.54,94.8,93.9,57.1*
OC(CNCC1COc2ccccc2O1)COCc1cccs1 (centres undefined),?,i,0.49,89.1,88.3,92.1*
Cc1ccccc1N=Cc1cccc(O)c1O,0.0,i,0.91,57.6,62.6,-0.3
CC(O)CNc1nc2ccccc2n1-c1ncnc2sc3c(c12)CCC3 (centres undefined),/,i,0.32,47.3,57.0,73.7*
CCCc1cc(C(F)(F)F)c(C#N)c(=O)[nH]1,67.9*,i,0.3,97.8,101.0,-4.7
CCOC(=O)Nc1ccc(S(=O)(=O)NCCCN2CCOCC2)cc1,3.9,i,0.16,96.8,99.0,-7.3
Cc1cc(=O)oc(C)c1C(=O)N1CCN(Cc2ccc3c(c2)OCO3)CC1,/,i,-0.43,90.7,/,-3.4
Cn1c(=O)cc(OCC(=O)N2CCN(c3cccc(C(F)(F)F)c3)CC2)c2ccccc21,16.7,i,/,103.3,89.1,-3.0
CCOC(=O)N1CCN(C(=O)CN(c2ccc3c(c2)OCO3)S(C)(=O)=O)CC1,79.0*,i,0.32,94.2,96.6,-3.2
C=CCC(c1ccccc1)N(C(C)=O)c1ccco1 (centres undefined),/,i,3.62*,/,/,-0.1
CCn1c(CNc2cccc(Cl)c2)nnc1SCC(=O)OC1CCCCC1,/,i,/,96.8,97.7,-5.6
CCOc1ccccc1NC(=O)/C=C/c1ccccc1[N+](=O)[O-],-35.1,i,-0.34,93.9,90.8,77.5*
CC(C)(c1ccccc1)c1ccc(OCCCN2CCNCC2)cc1,/,i,-0.44,/,/,100.5*
O=C(NCc1ccc(Cl)cc1)c1cc(-c2ccco2)on1,/,i,-0.36,88.2,87.1,-5.6
O=C(N/N=C/c1ccco1)c1cccc(N2CCCC2=O)c1,10.3,i,0.17,102.5,96.0,18.5
Cc1ccc(S(=O)(=O)NCCCN2CCOCC2)c(C)c1,-9.7,i,-0.2,86.4,96.5,52.4*
Cc1ccc(Nc2nc(-c3sc(NC(=O)c4ccco4)nc3C)cs2)cc1,-4.5,i,-1.29,96.7,100.0,60.6*
CCOC(=O)CC1C(=O)NCCN1C(=O)c1cc2c(=O)n3ccccc3nc2s1 (centres undefined),/,i,2.22,95.7,95.0,10.4
CCCCN(C(=O)c1cccc2c(=O)c(C)c(-c3ccccc3)oc12)c1ccccc1,-45.5,i,/,12.0,15.8,72.9*
CCN(CC)c1ccc(/C=N/Nc2nc(C)cc(=O)[nH]2)c(O)c1,84.6*,i,?,12.0,14.4,98.6*
Cc1cccc(NC(=O)Cn2nnc(C(=O)NCc3cccs3)c2N)c1C,50.0,i,1.36,101.0,103.7,-5.3
CCNc1nc(Oc2ccc(C(=O)OCC)cc2)nc(N2CCOCC2)n1,-83.3,i,0.15,/,/,-5.2
O=C(/C(=C/c1ccc(Cl)cc1)c1nc2ccccc2[nH]1)c1ccccc1,/,i,0.24,1.2*,0.8*,100.5*
Cc1ccc(-c2ccc(/C=C3\SC(N4CCOCC4)=NC3=O)o2)cc1,-77.8,+,-0.35,/,/,29.1
SMILES,INS promoter inh,Autophagy mod,Ins promoter up,bCat KO growth,HCT116 PTEN-null,L major viab
Oc1ccc(Br)cc1/C=N/N1CCCCC1,-18.4,i,1.76,98.3,101.1,51.6*
COc1ccc(COc2cc(-c3cccc(OC)c3)nc3ccc(NC(=O)c4ccc(Cl)cc4)cc23)cc1,20.0,i,-1.24,27.4,30.7,6.7
CCC(C(=O)Nc1cnccn1)c1ccccc1 (centres undefined),14.3,i,0.55,99.0,96.6,-4.8
CCC(C)N=C1SCC(C)(/C=N/O)S1 (centres undefined),-58.3,i,1.74,86.9,86.4,-2.6
N#CC(C#N)=C1NC2(CCCCC2)Cc2ccccc21,/,/,-0.9,/,/,/
CCN(CC)S(=O)(=O)c1ccc(Cl)c(NC(=O)COc2ccc3c(C)cc(=O)oc3c2)c1,7.7,i,0.22,82.3,97.5,-4.7
Cc1ccc(S(=O)(=O)N(CC(=O)Nc2cccc(N(C)S(C)(=O)=O)c2)c2ccc(Cl)c(Cl)c2)cc1,-62.5,i,-0.28,48.9,40.5,67.3*
CCN(c1ccc(OC)cc1)S(=O)(=O)c1ccc2c(c1)CCN2C(=O)CCC(=O)O,0.0,i,0.52,93.5,90.4,-3.7
O=C(O)CCc1ccc(-c2ccc(F)cc2)n1CC(=O)O,10.0,i,/,87.7,102.7,-4.2
COc1ccc(N(CC(=O)NCc2ccco2)S(C)(=O)=O)c(OC)c1,/,i,0.1,/,/,-6.3
Cc1c(CN(C)C)c2c(n1Cc1ccccc1)C(=O)c1ccc(Br)cc1-2,-12.5,i,/,10.3,8.5,48.4
O=C(Nc1cccc(Cl)c1)N1CCN2C(=O)c3ccccc3C12c1ccccc1 (centres undefined),0.0,i,0.14,80.3,61.2,97.9*
Cc1ccc(NS(=O)(=O)c2ccc(Cl)s2)cc1S(=O)(=O)N(C)C,-1.5,i,0.15,95.1,88.6,4.0
Cc1cc(C)n(-c2ccc3cccc(NS(C)(=O)=O)c3n2)n1,34.5,i,-0.94,3.6*,5.2,46.0
CSCCC(NS(=O)(=O)c1ccc(Cl)cc1)C(=O)O (centres undefined),/,i,0.97,/,/,-3.8
CCOC(=O)c1[nH]c2ccccc2c1NC(=S)Nc1cccc(C)c1C,52.4,i,0.71,77.2,79.6,-0.2
CC1=CC(C#N)(C#N)C(C#N)(C#N)C(c2ccccc2)N1 (centres undefined),3.5,i,0.34,103.2,98.5,-4.2
Nc1ccc(/C=C/C(=O)c2ccco2)cc1,-5.1,i,0.3,69.4,68.8,51.3*
COc1ccc(C(=O)/C=C/c2cc(OC)c(O)c(OC)c2)c(F)c1,-20.0,i,/,7.8,7.5,89.8*
CC(=O)Nc1ccc(-c2csc(Nc3cc(C)ccn3)n2)cc1,5.6,i,-0.23,/,/,59.9*
O=C(Nc1nccs1)c1cccc(N2C(=O)c3cccc4c([N+](=O)[O-])ccc(c34)C2=O)c1,-1.8,i,?,1.7*,1.5*,73.0*
O=C(Nc1ccon1)c1cccc(S(=O)(=O)N2CCCCC2)c1,/,i,3.46*,/,/,-4.2
CC(C)c1ccc(CN(C)CC(O)c2ccccc2)cc1 (centres undefined),/,i,-0.6,/,/,74.7*
COc1ccc(C(=O)O)cc1F,78.6*,i,0.43,107.4,96.4,-3.1
c1cncc(-c2nc(NCCCn3ccnc3)c3ccccc3n2)c1,66.7,i,-2.88,/,/,-2.3
CCOCC(=O)Nc1nnc(SCCOC)s1,30.3,i,0.54,94.7,103.8,-4.8
Cc1cc(C)c2sc(NNC(=O)c3ccc(S(=O)(=O)N4CCc5ccccc5C4)cc3)nc2c1,50.0,i,?,6.8,7.3,98.7*
